# Measured values reported in PubChem BioAssay.
# Activity calls are given as the source filed them.
# Columns and labels:
# [1] = tested on: PRMT1 (protein arginine N-methyltransferase 1); assay: PRMT1 binders on small-molecule microarrays, primary screen, biochemical, small-molecule microarray, 635 nm fluorescence (AID 1088); settings: small-molecule microarray binding, higher = more signal;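 also: binding of Prmt1 protein to compounds spotted on small-molecule microarray slides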
# [2] = yeast growth modulation, basal conditions, primary screen, YJM789 clinical isolate, OD600, 24 h (AID 1089);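 also: growth of clinical yeast isolate S. cerevisiae YJM 789 seeded 1000 cells per well; test concentration not given here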; settings: S. cerevisiae YJM789 growth, higher = more signal, called active from +8 up or from −8 down
# [3] = fission yeast growth modulation, primary screen, strain 972, OD600, 24 h, no modulator (AID 1090);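 also: basal condition with compound alone and no growth modifier present; test concentration not given here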; settings: S. pombe 972 growth, higher = more signal, called active from +8 up or from −8 down
# [4] = S. cerevisiae growth modulation with rapamycin, primary screen, strain BY4716, OD600, 96 h (AID 1091); settings: higher = more signal, called active from +8 up or from −8 down; also: test concentration not given here
# [5] = molecular target: Torsin-1A-interacting protein 2 (Homo sapiens) (UniProt Q8NFQ8); assay: LULL1 binders on small-molecule microarray, primary screen, cell lysate, human LULL1 lysate, 635/667 nm fluorescence (AID 1092); settings: hLULL1 lysate binding, 635 nm fluorescence, higher = more signal;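 also: probe is lysate of COS7 cells overexpressing human LULL1; score merges per-feature 667 nm fluorescence with signal-to-noise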
# [6] = E. coli growth modulation, two-sided OD650, primary screen, E. coli filamentation project, strain DRC41, 24 h (AID 1093); settings: OD650, 24 h, higher = more signal, called active from +8 up or from −8 down;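 also: MC1000 strain lacking acrAB efflux and sulA so SOS filamentation is blocked; test concentration not given here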
# [7] = small-molecule microarray binders of probe aLefty2, primary screen, biochemical, biotinylated probe, 635/667 nm fluorescence (AID 1094); settings: higher = more signal;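 also: score merges spot fluorescence near 667 nm with spot signal-to-noise ratio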
# [8] = tested on: Noggin (protein binding on small-molecule microarray); assay: Noggin binders on small-molecule microarray, primary screen, biochemical, 635/667 nm fluorescence (AID 1095); settings: 635 nm fluorescence, higher = more signal;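 also: score merges 667 nm feature fluorescence with signal to noise over triplicate slides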
# [9] = molecular target: Neurogenic locus notch homolog protein 3 (Homo sapiens) (UniProt Q9UM47); assay: NOTCH3 binders on small-molecule microarray, primary screen, biochemical, 635/667 nm fluorescence (AID 1096); settings: NOTCH3 binding, 635 nm fluorescence, higher = more signal
# [10] = small-molecule microarray binders of probe aEGFR, primary screen, biochemical, biotinylated probe, 635/667 nm fluorescence (AID 1097); settings: higher = more signal;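 also: probe is a biotinylated anti-EGFR antibody binding compounds printed on slides; score combines fluorescence near 667 nm and signal to noise of each spot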
# [11] = tested on: Plasmodium falciparum Sir2 (PF13_0152, Sir2A); assay: pfSir2 binders on small-molecule microarrays, primary screen, biochemical, small-molecule microarray, 635 nm fluorescence (AID 1098); settings: small-molecule microarray binding, fluorescence 635 nm; higher = more signal;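 also: score merges spot fluorescence intensity with its signal-to-noise ratio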
# [12] = small-molecule microarray binders of probe aDKK1, primary screen, biochemical, biotinylated probe, 635/667 nm fluorescence (AID 1099); settings: higher = more signal;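 also: score merges 667nm spot fluorescence with signal to noise across triplicate slides; reference of the scale not given here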
# [13] = small-molecule microarray binders of probe aCHRDL2, primary screen, biochemical, biotinylated probe, 635/667 nm fluorescence (AID 1100); settings: higher = more signal
# [14] = splicing luciferase reporter signal modulators, primary screen, spliceosome inhibition project, cell-based, HEK293, splice +/- reporter (AID 1101); settings: luminescence, 24 h, higher = more signal, called active from +8 up or from −8 down;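 also: HEK293 cells carrying a splicing-competent luciferase reporter gene; test concentration not given here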
# [15] = molecular target: Fibroblast growth factor 10 (Homo sapiens) (UniProt O15520); assay: FGF10 binders on small-molecule microarrays, primary screen, biochemical, small-molecule microarray, 635 nm fluorescence (AID 1102); settings: FGF10 binding, fluorescence 635 nm, higher = more signal
# [16] = tested on: glycogen synthase kinase-3 (GSK3A per assay name; protocol says GSK3B); assay: GSK3 binders on small-molecule microarrays, primary screen, biochemical, small-molecule microarray, 635 nm fluorescence, GSK3A (AID 1103); settings: small-molecule microarray binding, fluorescence 635 nm; higher = more signal; also: the record names both GSK3A and GSK3B
# [17] = molecular target: Epidermal growth factor receptor (Homo sapiens) (UniProt P00533); assay: EGFR binders on small-molecule microarrays, primary screen, biochemical, small-molecule microarray, 635 nm fluorescence (AID 1104); settings: EGFR binding, higher = more signal;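 also: score merges 667 nm emission intensity with spot signal to noise over triplicate slides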
# [18] = molecular target: Follistatin-related protein 3 (Homo sapiens) (UniProt O95633); assay: FSTL3 binders on small-molecule microarrays, primary screen, biochemical, small-molecule microarray, 635 nm fluorescence (AID 1105); settings: FSTL3 binding, higher = more signal;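 also: score merges emission near 667 nm and signal to noise per printed spot across three slides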
# [19] = molecular target: Dickkopf-related protein 1 (Homo sapiens) (UniProt O94907); assay: DKK1 binders on small-molecule microarrays, primary screen, biochemical, small-molecule microarray, 635 nm fluorescence scan (AID 1106); settings: DKK1 binding, higher = more signal;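 also: score merges emission near 667 nm with signal to noise over three replicate slides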
# [20] = tested on: Inhibin beta A chain (activin A); assay: INHBA (activin A) binders on microarrays, primary screen, biochemical, small-molecule microarray, 635 nm fluorescence scan (AID 1107); settings: small-molecule microarray binding, higher = more signal;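 also: mouse activin A protein probed at 4.33 µg/mL on printed slides; score merges bound-protein fluorescence near 667 nm with spot signal-to-noise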
# Sequence of Neurogenic locus notch homolog protein 3 (Homo sapiens) (Q9UM47 whole entry, looked up): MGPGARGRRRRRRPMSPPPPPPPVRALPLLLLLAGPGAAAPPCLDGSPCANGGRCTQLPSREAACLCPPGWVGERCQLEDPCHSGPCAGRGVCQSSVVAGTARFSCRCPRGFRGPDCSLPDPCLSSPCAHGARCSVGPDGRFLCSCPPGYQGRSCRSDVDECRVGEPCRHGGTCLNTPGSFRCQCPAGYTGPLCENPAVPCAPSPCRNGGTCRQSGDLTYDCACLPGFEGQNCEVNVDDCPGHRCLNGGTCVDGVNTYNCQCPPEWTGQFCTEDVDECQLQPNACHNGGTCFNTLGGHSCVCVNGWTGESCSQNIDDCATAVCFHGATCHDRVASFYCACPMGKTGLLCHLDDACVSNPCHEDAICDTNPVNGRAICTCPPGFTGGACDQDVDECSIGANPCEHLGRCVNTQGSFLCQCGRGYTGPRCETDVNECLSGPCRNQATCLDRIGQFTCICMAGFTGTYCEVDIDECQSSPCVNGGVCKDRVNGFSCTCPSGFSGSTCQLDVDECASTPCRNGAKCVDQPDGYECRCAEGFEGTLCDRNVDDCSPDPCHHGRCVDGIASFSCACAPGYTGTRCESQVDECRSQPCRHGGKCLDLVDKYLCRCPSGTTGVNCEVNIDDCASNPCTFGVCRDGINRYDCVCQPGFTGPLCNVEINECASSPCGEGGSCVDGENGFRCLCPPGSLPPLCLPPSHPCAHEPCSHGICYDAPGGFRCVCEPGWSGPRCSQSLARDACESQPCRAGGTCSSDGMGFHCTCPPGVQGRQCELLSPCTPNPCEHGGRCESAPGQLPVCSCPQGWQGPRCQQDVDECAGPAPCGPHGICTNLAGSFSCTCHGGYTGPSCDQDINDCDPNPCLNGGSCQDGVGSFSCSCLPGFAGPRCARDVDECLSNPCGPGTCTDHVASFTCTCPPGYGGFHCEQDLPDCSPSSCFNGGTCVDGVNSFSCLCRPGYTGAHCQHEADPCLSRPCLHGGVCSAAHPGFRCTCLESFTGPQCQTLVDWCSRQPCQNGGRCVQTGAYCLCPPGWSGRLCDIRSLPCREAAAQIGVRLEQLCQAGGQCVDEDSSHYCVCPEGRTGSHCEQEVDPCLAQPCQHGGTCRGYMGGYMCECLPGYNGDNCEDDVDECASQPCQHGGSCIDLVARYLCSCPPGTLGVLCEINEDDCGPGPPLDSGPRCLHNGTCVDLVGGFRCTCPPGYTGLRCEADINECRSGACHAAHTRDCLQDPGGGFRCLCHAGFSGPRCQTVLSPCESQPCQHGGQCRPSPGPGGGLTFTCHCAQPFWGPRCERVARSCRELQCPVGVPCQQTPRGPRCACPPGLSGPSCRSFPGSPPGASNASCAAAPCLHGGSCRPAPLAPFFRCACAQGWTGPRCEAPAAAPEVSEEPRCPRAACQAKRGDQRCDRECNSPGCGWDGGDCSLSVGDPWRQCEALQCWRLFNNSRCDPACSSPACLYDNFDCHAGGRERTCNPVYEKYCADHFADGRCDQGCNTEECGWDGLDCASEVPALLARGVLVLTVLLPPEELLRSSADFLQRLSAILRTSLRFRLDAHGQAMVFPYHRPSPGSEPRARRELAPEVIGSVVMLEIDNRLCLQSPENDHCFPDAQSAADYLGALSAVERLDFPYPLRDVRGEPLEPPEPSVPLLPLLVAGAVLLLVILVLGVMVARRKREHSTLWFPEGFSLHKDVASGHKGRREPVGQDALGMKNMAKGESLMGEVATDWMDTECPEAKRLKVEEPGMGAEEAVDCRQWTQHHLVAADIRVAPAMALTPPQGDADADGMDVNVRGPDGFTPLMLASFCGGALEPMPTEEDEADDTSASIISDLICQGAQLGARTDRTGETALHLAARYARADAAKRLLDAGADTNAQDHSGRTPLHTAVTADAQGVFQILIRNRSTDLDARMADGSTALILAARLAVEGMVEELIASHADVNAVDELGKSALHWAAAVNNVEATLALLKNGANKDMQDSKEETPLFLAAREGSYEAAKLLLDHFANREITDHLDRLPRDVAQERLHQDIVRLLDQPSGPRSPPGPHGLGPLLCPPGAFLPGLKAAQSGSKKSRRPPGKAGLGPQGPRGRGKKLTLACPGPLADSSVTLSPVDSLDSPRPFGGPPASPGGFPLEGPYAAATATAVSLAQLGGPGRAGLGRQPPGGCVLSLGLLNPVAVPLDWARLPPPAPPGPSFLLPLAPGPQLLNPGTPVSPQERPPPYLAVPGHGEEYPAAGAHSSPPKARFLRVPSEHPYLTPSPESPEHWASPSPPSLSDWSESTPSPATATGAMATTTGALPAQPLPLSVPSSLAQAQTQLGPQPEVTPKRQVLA
# Sequence of Torsin-1A-interacting protein 2 (Homo sapiens) (Q8NFQ8 whole entry, looked up): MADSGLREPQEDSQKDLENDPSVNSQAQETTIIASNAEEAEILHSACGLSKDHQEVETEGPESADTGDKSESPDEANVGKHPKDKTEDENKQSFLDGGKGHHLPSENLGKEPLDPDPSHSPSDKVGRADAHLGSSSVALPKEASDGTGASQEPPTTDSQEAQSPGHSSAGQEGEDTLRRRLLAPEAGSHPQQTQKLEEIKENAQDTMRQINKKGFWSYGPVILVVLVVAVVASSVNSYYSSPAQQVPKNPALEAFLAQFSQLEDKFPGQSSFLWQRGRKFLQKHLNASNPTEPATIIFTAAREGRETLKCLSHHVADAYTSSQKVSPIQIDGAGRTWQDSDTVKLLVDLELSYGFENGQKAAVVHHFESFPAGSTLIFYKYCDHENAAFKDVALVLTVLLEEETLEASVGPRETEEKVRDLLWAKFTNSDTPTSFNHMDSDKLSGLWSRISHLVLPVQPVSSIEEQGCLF
# Sequence of Epidermal growth factor receptor (Homo sapiens) (P00533 whole entry, looked up): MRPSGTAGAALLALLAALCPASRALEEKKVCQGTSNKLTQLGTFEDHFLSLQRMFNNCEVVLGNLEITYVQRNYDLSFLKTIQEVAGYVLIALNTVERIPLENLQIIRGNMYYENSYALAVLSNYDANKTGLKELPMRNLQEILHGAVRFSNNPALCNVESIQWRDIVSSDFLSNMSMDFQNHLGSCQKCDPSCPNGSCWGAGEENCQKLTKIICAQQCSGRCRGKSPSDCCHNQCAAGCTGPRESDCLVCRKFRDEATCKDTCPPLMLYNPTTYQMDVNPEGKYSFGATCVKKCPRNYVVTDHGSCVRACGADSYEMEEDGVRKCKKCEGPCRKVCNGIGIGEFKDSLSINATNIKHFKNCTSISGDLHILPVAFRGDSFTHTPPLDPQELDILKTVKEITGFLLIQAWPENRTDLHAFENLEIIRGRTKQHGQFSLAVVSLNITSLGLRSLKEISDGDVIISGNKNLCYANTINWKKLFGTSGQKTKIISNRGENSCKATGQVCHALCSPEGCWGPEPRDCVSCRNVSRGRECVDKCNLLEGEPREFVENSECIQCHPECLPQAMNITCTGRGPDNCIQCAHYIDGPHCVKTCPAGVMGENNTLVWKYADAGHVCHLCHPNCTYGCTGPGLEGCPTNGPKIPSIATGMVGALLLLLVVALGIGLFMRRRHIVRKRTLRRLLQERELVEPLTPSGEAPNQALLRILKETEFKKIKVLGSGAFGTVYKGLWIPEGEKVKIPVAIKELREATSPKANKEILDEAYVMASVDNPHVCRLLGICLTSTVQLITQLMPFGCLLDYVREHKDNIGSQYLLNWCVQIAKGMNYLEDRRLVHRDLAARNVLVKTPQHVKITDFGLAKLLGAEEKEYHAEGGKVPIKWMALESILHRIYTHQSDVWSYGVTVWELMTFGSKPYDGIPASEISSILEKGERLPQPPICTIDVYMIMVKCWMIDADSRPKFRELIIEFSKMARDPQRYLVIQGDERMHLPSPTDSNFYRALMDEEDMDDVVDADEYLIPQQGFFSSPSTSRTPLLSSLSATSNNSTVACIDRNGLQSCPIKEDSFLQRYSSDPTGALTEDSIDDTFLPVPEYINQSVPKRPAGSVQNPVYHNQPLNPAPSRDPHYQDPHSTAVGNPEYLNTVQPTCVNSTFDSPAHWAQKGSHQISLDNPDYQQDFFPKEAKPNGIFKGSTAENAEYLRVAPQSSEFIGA
# Sequence of Follistatin-related protein 3 (Homo sapiens) (O95633 whole entry, looked up): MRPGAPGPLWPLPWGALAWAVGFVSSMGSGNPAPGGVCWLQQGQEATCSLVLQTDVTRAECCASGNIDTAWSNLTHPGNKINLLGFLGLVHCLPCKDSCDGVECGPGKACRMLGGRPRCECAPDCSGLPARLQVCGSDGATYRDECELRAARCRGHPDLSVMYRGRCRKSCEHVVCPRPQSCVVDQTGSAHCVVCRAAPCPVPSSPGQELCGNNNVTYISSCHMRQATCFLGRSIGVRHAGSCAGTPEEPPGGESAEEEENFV
# Sequence of Fibroblast growth factor 10 (Homo sapiens) (O15520 whole entry, looked up): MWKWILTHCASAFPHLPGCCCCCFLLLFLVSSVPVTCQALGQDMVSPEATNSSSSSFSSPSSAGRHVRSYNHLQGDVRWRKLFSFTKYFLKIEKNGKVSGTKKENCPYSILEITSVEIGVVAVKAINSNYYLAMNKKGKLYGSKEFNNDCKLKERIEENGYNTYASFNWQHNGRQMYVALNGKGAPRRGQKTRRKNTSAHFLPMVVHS
# Sequence of Dickkopf-related protein 1 (Homo sapiens) (O94907 whole entry, looked up): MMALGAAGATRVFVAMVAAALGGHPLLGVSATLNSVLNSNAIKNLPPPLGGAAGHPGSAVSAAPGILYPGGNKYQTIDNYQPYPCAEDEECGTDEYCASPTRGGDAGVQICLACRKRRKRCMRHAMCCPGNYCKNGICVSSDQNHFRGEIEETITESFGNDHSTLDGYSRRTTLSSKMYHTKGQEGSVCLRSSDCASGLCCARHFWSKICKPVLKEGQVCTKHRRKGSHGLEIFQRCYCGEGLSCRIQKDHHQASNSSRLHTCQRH
Compound,composite z-score [1],z-score [2],z-score [3],z-score [4],composite z-score [5],z-score [6],composite z-score [7],composite z-score [8],composite z-score [9],composite z-score [10],composite z-score [11],composite z-score [12],composite z-score [13],z-score [14],composite z-score [15],composite z-score [16],composite z-score [17],composite z-score [18],composite z-score [19],composite z-score [20]
COC(=O)C1=C(C)N(Cc2ccccc2)c2c(C(=O)OC)c(C(=O)OC)c(C(=O)OC)c(=O)n2[C@@H]1c1ccccc1,0.269,-0.677 (inactive),-1.75 (inactive),-0.389 (inactive),0.309,0.535 (inactive),-0.195,0.433,0.699,-0.065,0.119,-0.056,-0.32,-0.449 (inactive),0.583,0.37,0.12,0.287,0.436,0.16
CCC(=O)[C@]12O[C@@]3([C@@H]4C(=O)OCC[C@@H]41)N(CC)C(C)=C(C(=O)OC)[C@@H](c1ccccc1)N3C2=O,-0.486,-1.62 (inactive),-1.89 (inactive),-0.153 (inactive),0.155,0.421 (inactive),-0.0928,0.152,-0.37,-0.0818,-0.155,-0.41,-0.87,-1.9 (inactive),0.162,0.0495,0.0064,0.599,0.817,1.7
CN1C2C=C(c3ccc(CO)cc3)C(C3C(=O)N(C(N)=O)C(=O)C32)C1c1cccs1 (stereo not given),0.4,0.697 (inactive),-1.74 (inactive),1.21 (inactive),0.813,1.22 (inactive),-0.0774,0.198,-0.25,-0.0798,1.41,-0.0009,0.549,-0.795 (inactive),0.25,-0.148,0.136,-0.623,-0.72,1.02
C[C@@H]1CC[C@H]2C(=O)N3[C@@H](CC[C@@H](C)[C@@H]3c3cccc(N4CCOCC4)c3)C(=O)N2[C@H]1c1cccc(N2CCOCC2)c1,0.52,0.123 (inactive),0.132 (inactive),0.651 (inactive),0.44,0.593 (inactive),-0.275,0.252,0.464,-0.012,1.15,0.335,0.189,-0.188 (inactive),0.37,0.513,0.224,1.12,1.82,0.866
C=C(C)[C@@H]1CC=C(C(O)C2C=CC3C(=O)NC(=O)C3N2Nc2ccccn2)CC1 (stereo not given in full),1.55,0.0118 (inactive),0.514 (inactive),-0.285 (inactive),2.76,-0.953 (inactive),0.607,1.9,1.02,0.641,1.66,0.946,0.287,1.1 (inactive),1.14,1.32,1.88,1.65,2.16,1.81
COc1ccc([Si](C)(C)[C@H]2[C@H](CCO)O[C@@]3(C(=O)N(Cc4ccccc4)c4ccc(N5C(=O)c6cccc7cccc5c67)cc43)[C@@H]2C)cc1,0.491,1.05 (inactive),1.11 (inactive),33 (active),1.12,1.97 (inactive),-0.225,-0.453,-0.203,-0.218,0.0883,0.153,0.633,-1.1 (inactive),-0.558,-0.636,-0.835,-0.574,-0.784,0.629
C=CCC(OC(C)=O)[C@@H]1[C@@H](N(Cc2cccc3ccccc23)C(=O)c2ccc(C)cc2)c2cc(OCCCO)ccc2N1C(=O)c1ccc(-c2ccccc2)cc1 (stereo not given in full),0.578,-2.24 (inactive),0.167 (inactive),-0.347 (inactive),0.298,1.29 (inactive),-0.11,0.314,0.387,-0.0967,0.451,-0.0044,0.322,-1.15 (inactive),-0.162,0.0243,0.0513,0.268,-0.133,1.08
NC(=O)NCC#Cc1ccc2c(c1)[C@]1(C(=O)N2)[C@H](c2ccccc2OCCO)N2[C@H](c3ccccc3)[C@H](c3ccccc3)OC(=O)[C@H]2[C@@H]1C(=O)N1CCN(c2ncccn2)CC1,1.54,1.73 (inactive),0.0422 (inactive),4.25 (inactive),2.7,2.9 (inactive),0.276,1.17,1.02,-0.0286,0.722,0.0815,0.542,0.222 (inactive),0.651,0.814,0.251,0.844,0.133,1.25
CO[C@@H]1COC(=O)CC=C[C@@H](C)[C@H](OC)COC(=O)CC=C[C@H]1C,-0.0399,-0.131 (inactive),-0.761 (inactive),-0.891 (inactive),-0.266,0.162 (inactive),-0.38,1.71,-0.801,-0.158,0.816,-0.628,-1.4,0.161 (inactive),0.262,0.103,0.346,0.953,1.84,1.8
COc1ccc([Si](C)(C)[C@H]2[C@H](CCO)O[C@@]3(C(=O)N(Cc4ccc(N5CCCCC5=O)cc4)c4ccccc43)[C@@H]2C)cc1,1.54,-0.025 (inactive),-0.717 (inactive),2.28 (inactive),1.88,1.9 (inactive),-0.116,0.993,1.07,-0.0288,1.36,0.175,0.37,1.23 (inactive),0.345,0.642,0.122,0.55,0.236,0.766
